Test results reported in PubChem BioAssay (NCATS).
Inconclusive results are not listed. Calls of active or inactive are those of the source. Calls come from the whole dose curve; as a rule, active = well fitted cell-killing curve with a large enough effect; inconclusive = small, poorly fitted or top-dose-only effect; inactive = flat fitted curve, though single readings scatter.

assay: qHTS of pediatric cancer cell lines to identify multiple opportunities for drug repurposing: Primary screen for control Hh wild type fibroblast cells (AID 1347106); conditions: Hh wild-type fibroblast viability, CellTiter-Glo luminescence, 48 h; series mostly up to 46 µM; activity change, negative = cytotoxic: at the top concentration;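 note: a drop in luminescence marks cytotoxicity and a rise apparent proliferation; nearly all actives have a fitted effect of over 55% in size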
In short: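 Viability after 48 h compound treatment at 37C, 500-1,000 cells/well, read as ATP luminescence with CellTiter-Glo. Primary screens used 11-point (MIPE, 0.78 nM-46 µM) or 8-point (NPC, 0.59 nM-46 µM) final concentrations; follow-up screens used 11-point dilutions.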
% is set by controls: 0 for no effect and ±100 for the full control effect.

Compound	activity change, negative = cytotoxic
COc1ccc(-c2oc3c(CC=C(C)C)c(O)cc(O)c3c(=O)c2O)cc1	-1.56% (inactive)
CN(C)CCN(Cc1ccc(Cl)cc1)c1ccccn1	-8.69% (inactive)
CCCCN(CCCC)CC(O)c1cc(Cl)cc2c1-c1ccc(Cl)cc1C2=Cc1ccc(Cl)cc1 (stereo not given)	17.6% (inactive)
O=C1NC(=O)C(=Cc2ccc(-c3ccc(F)cc3O)o2)S1	-9.79% (inactive)
CNC(=O)c1ccc2c(C(=Nc3cccc(CN(C)C)c3)c3ccccc3)c(O)[nH]c2c1	1.35% (inactive)
COc1cc([C@H]2Oc3cc([C@H]4Oc5cc(O)cc(O)c5C(=O)[C@H]4O)ccc3O[C@H]2CO)ccc1O	-14.1% (inactive)
CC(C)[C@H](O)C(=O)N[C@@H](C)C(=O)N[C@@H]1C(=O)N(C)CCc2ccccc21	-14% (inactive)
CCNC(=O)Nc1ccc(Oc2ncnc(N)c2C=NOC)cc1Cl	-0.461% (inactive)
O=C(O)Cc1cccc(OCCCN(Cc2cccc(C(F)(F)F)c2Cl)CC(c2ccccc2)c2ccccc2)c1	5.42% (inactive)
CN1CC(=O)NC1=NC(=O)Nc1cccc(Cl)c1	-6.5% (inactive)
O=c1[nH]c(=O)n([C@H]2C[C@@H](O)[C@@H](CO)O2)cc1I	6.19% (inactive)
CCC(=O)OCC(=O)[C@@]1(OC(=O)CC)[C@@H](C)C[C@@H]2[C@H]3CCC4=CC(=O)C=C[C@]4(C)[C@@]3(F)[C@@H](O)C[C@@]21C	1.37% (inactive)
CC(C)C[C@H](NC(=O)c1cc2ccccc2s1)C(=O)N1CCN(C(=O)[C@H](CO)NS(=O)(=O)c2ccc(Cl)cc2Cl)CC1	1.15% (inactive)
CNc1nc(Nc2ccc(C(=O)N3CCOCC3)cc2OC)ncc1Cl	-0.651% (inactive)
CNC1CCC(N(Cc2cccc(-c3ccncc3)c2)C(=O)c2sc3ccccc3c2Cl)CC1 (stereo not given)	-12.7% (inactive)
CC[C@H](C=C[C@@H](C)[C@H]1CC[C@H]2[C@@H]3CC=C4C[C@@H](O)CC[C@]4(C)[C@@H]3CC[C@]12C)C(C)C	-0.677% [at 16.1 µM] (inactive)
N#CC(c1ccc(Cl)cc1)c1c(Cl)cc(-n2ncc(=O)[nH]c2=O)cc1Cl (stereo not given)	7.88% (inactive)
CN1CCN(c2ncc(-c3cc(Cl)cc(Cl)c3Cl)c(N)n2)CC1	-14.1% (inactive)
CCOc1ccccc1N=Nc1c(C)[nH]n(-c2nc(-c3ccccc3)cs2)c1=O	-8.81% (inactive)
C[C@H](CCC(=O)O)[C@H]1CC[C@H]2[C@H]3[C@@H](CC[C@]12C)[C@@]1(C)CC[C@@H](O)C[C@H]1C[C@@H]3O	-12.3% (inactive)
CCCCC(C)(C)[C@H](O)C=C[C@H]1[C@H](O)CC(=O)[C@H]1CC=CCCCC(=O)O	-4.3% (inactive)
CCc1cc(-c2n[nH]c(C)c2-c2ccc3c(c2)OCCO3)c(O)cc1O	-18.8% (inactive)
CN[C@@H]1CN(c2ccc3c(=O)c(C(=O)O)cn(-c4nccs4)c3n2)C[C@@H]1OC	-17.1% [at 16.1 µM] (inactive)
C[C@H](c1ccc(F)cc1CCCC(=O)O)N(c1cc(F)ccc1F)S(=O)(=O)c1ccc(Cl)cc1	3.5% (inactive)
CC[C@@H]([C@H](C)O)n1ncn(-c2ccc(N3CCN(c4ccc(OCC5CO[C@@](Cn6cncn6)(c6ccc(F)cc6F)C5)cc4)CC3)cc2)c1=O (stereo not given in full)	-3.55% (inactive)
